Laboratory results published in PubChem BioAssay AID1063 (University of Pittsburgh Molecular Library Screening Center, 2008).
The whole screen tested about 200,000 compounds, of which about 18,000 (9%) were called active. This excerpt belongs to a sample that is enriched for actives. Values without a mark were called inactive. Cut-off read from the data, not from the text of the source: active = inhibition above about 50%; inactive = the rest. Where a SMILES comes first, the peptide text is derived from it. The star is where a group is joined. OPac = O=C(CO*)c1ccccc1; Bz = O=C(c1ccccc1)*

Experiment: Leishmania major promastigote growth inhibition, primary screen (AID 1063);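 note: promastigotes grown with compound for 44 hours at 28 °C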
Conditions: Leishmania major promastigotes, resazurin fluorescence viability; at 10 µM; active compounds read high

In order of falling inhibition:
1. Cc1ccc(C(=O)NCCNC(=O)c2ccccc2)cc1  30.8%
2. O=C(c1ccccc1)N1CCN(C(=O)N2CCCCC2)CC1  27.4%
3. COc1cc2c(cc1OC)CN(C(=O)c1ccc(S(=O)(=O)N3CCCCCC3)cc1)CC2  24.6%
4. Cc1ccc2oc(=O)c3cnn(CC(=O)N(Cc4ccco4)C4CCCCC4)c3c2c1  22.1%
5. c1ccc(C2=Nc3cccc4cccc(c34)N2)cc1  19.1%
6. CC1CCCCC1NC(=O)CO/N=C/c1ccc(OC(F)F)cc1 (configuration not stated)  13.4%
7. OC(COCC1COc2ccccc2O1)CN1CCN(c2ccc(F)cc2)CC1 (configuration not stated)  12%
8. O=C(Nc1cc(Cl)cc(Cl)c1)C(NCCCO)c1ccccc1 (configuration not stated)  10.6%
9. S=C(NCc1cccnc1)Nc1ccc(Cl)cc1Cl  10.6%
10. COc1ccc(C)cc1NC(=O)Nc1ccccc1SC  10.1%
11. Cc1cccc(-n2c(N)c(C(=O)N3CCN(C)CC3)sc2=S)c1  9.91%
12. Fc1ccccc1N=C1Nc2cccc3cccc1c23  8.76%
13. CNS(=O)(=O)c1cnccc1N1CCN(c2cccc(C)c2)CC1  8.07%
14. Cc1nn(Cc2ccc(Cl)cc2)c(Cl)c1/C=N/NC(=O)CNc1ccccc1F  8.05%
15. CCCNC(=S)N1CCCC(c2nc3ccccc3[nH]2)C1 (configuration not stated)  7.49%
16. Cc1ccc(-n2c(N)c(C(=O)N3CCOCC3)sc2=S)c(C)c1  6.62%
17. O=C(N/N=C1\CCSC1)c1cc(Cl)ccc1O  3.97%
18. COc1ccc(C)cc1NC(=O)C(Sc1ccccc1)c1ccccc1 (configuration not stated)  3.92%
19. Cc1cc(C#N)c(SCC(N)=O)nc1-c1ccc(F)cc1  2.96%
20. O=c1cc(CO)oc(C(Nc2cccc(C(F)(F)F)c2)c2ccccn2)c1O (configuration not stated)  2.74%
21. Cc1ccc(-c2cc(=O)c3ccc(F)cc3[nH]2)cc1  1.73%
22. Cc1cc(C)cc(NC(=O)CSc2ccccc2)c1  1.71%
23. COc1ccccc1N1CCN(C(=O)c2ccc(Cl)c(S(=O)(=O)N3CCCC3)c2)CC1  1.35%
24. CCOc1ccc(CN2CCN(Cc3ccc(C)o3)CC2CCO)cc1 (configuration not stated)  -0.08%
25. Cc1cccc(NC(=S)N2CCC(c3nc4ccccc4s3)CC2)c1  -0.22%
26. N#Cc1ccc(C(=O)Nc2cccc3cccnc23)c(F)c1  -0.23%
27. CN1CCN(CCNC(=O)Nc2ccc([N+](=O)[O-])cc2)CC1  -0.61%
28. Cc1ccc(C(C(=O)NC2CCCC2)N(Cc2ccco2)C(=O)CCC(=O)Nc2ccccn2)cc1 (configuration not stated)  -1.72%
29. NC(=O)COC(=O)c1cc(S(=O)(=O)N2CCN(c3ccccc3)CC2)ccc1Cl  -1.75%
30. CCC(C(=O)Nc1ccc(C(C)C)cc1)c1ccccc1 (configuration not stated)  -1.77%
31. CCOC(=O)Nc1ccc(NC(=O)OCC)cc1  -2.26%
32. CCN(CC)CCNS(=O)(=O)c1ccc(/C=C/C(=O)O)cc1  -2.33%
33. CN(C)S(=O)(=O)c1ccc(NC(=O)N2CCOCC2)cc1  -2.72%
34. Cc1cc(C)c2nc(-c3cccnc3)cc(C(=O)Nc3ccc(S(=O)(=O)Nc4onc(C)c4C)cc3)c2c1  -3.47%
35. CN1C(=O)C(CC(=O)Nc2ccccc2)S/C1=N/c1nccs1 (configuration not stated)  -4.38%
36. CCOc1ccc(C(=O)NC2CCN(CC(=O)NCc3cccs3)CC2)cc1  -4.61%
37. Cc1ccnc(NC(=O)CCC(=O)N(CC(=O)NCCc2ccccc2)Cc2cccs2)c1  -4.68%
38. CCOc1ccc(CN2CCN(Cc3ccon3)CC2CCO)cc1 (configuration not stated)  -5.47%
39. O=C(Nc1cccnc1)c1cccc(S(=O)(=O)N2CCCC2)c1  -5.74%
40. CS(=O)(=O)N(CC(=O)N1CCCC1)Cc1ccccc1  -5.77%
41. COc1ccccc1N1CCN(C(=O)c2cc(-c3ccc(Cl)c(Cl)c3)on2)CC1  -6.68%
42. O=C(c1ccc(CSc2ccccc2)cc1)N1CCCCCC1  -6.75%
43. COc1ccccc1N1CCN(C(=O)c2cc(-c3ccc(Br)cc3)on2)CC1  -7.17%
44. COC(=O)c1sc2[nH]c(=S)n(N)c(=O)c2c1C  -7.2%
45. CCCCCc1ccc(-c2ccc(OCC)cc2)nc1  -7.26%
46. CCOC(=O)/C(C#N)=C/c1ccc(N2CCCCC2)cc1  -8.77%
47. Cc1cc(NC(=O)CSCc2ccccc2C)no1  -8.79%
48. O=C(CNC(=O)c1ccccc1)NCC(=O)OCC(=O)c1ccccc1 (Bz-Gly-Gly-OPac)  -9.69%
49. CCCCC(CCC(=O)Nc1ccc(C(=O)OCC)cc1)C(=O)O (configuration not stated)  -9.84%
50. O=C(NN1C(=O)C2C3C=CC(O3)C2C1=O)c1ccccc1 (configuration not stated)  -9.99%

With `COc1ccccc1C1=Nc2cccc3cccc(c23)N1` the inhibition was 69.7% (active).
For `CCCCCOC(=O)NCCOC(=O)Nc1ccc(C(=O)OCC)cc1`, the inhibition was 59.2% (active).
For `COc1ccccc1N1CCN(C(=O)c2ccc(S(=O)(=O)N3CCCCC3)cc2)CC1`, the inhibition was 59.5% (active).
With `O=C(c1ccc(S(=O)(=O)c2ccccc2)cc1)N1CCCCCC1` the inhibition was 55.1% (active).
With `COc1ccccc1N1CCN(C(=O)c2c(-c3c(Cl)cccc3Cl)noc2C)CC1` the inhibition was 98.5% (active).
In the case of `N#Cc1ccccc1-n1c(N)c(C(=O)N2CCCC2)sc1=S`, the inhibition is reported as 52.1% (active).
For `COc1ccc(C)cc1NC(=O)C(OC(=O)c1cccc(S(=O)(=O)N(C)c2ccccc2)c1)c1ccccc1` (configuration not stated), the inhibition was 97.6% (active).
With `CCOc1ccc(CN2CCCN(C)CC2)cc1` the inhibition was 54.1% (active).
In the case of `Cc1cccc(NC(=S)N2CCCC(c3nc4ccccc4[nH]3)C2)c1` (configuration not stated), the inhibition is reported as 99.1% (active).
For `Cc1ccc(Sc2ccncc2S(N)(=O)=O)cc1`, the inhibition was 84.9% (active).
With `Cc1ccc2c(c1)N(CC(=O)N(Cc1ccccn1)Cc1ccco1)C(=O)C(C(C)C)O2` (configuration not stated) the inhibition was 75.7% (active).
In the case of `CC(=O)/C(=N\Nc1ccc(Cl)cc1Cl)Sc1cccc2cccnc12`, the inhibition is reported as 96.8% (active).
